Drawing on the supplement of paper PMC3484114, this text covers cell growth for 39 compounds.

± gives the standard deviation.

The test system of the experiment is OVCAR-3-derived ovarian cancer stem-like cells (spheroids). The experiment can be described thus: cell growth relative to untreated control; higher = more growth (less inhibition). The settings on record: 2.29 µM; 96 h. The procedure, abridged: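 OVCAR-3 spheroid-derived stem-like cells were trypsin-dissociated, seeded at 50,000 cells/mL in stem cell medium in ultra-low attachment 96-well plates and preincubated 24 h. Compounds were then added at 2.29 uM for 96 h at 37°C, 5% CO2, in 4 replicate wells. Viability was read as TOX8 resazurin fluorescence (ex 560/em 590 nm) after 4 h. Percent growth was calculated relative to untreated wells after blank subtraction and Grubbs outlier removal.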
Take `Cc1c(C(=O)C/C(=N\O)C(=O)Nc2cc(Cl)c(Cl)cc2Cl)[n+](=O)c2ccccc2n1[O-]`: the cell growth was 68.5 ± 17%.

As for `COc1ccc2nc(C)cc(NCCCCCCCCCNc3cc(C)nc4ccc(OC)cc34)c2c1`, the cell growth amounted to 75.9 ± 37%.

Take `CCCc1c(Cl)nc(Cl)nc1Cl`: the cell growth was 96.4 ± 19%.

Compound `O=C1c2ccccc2C(=O)c2sc(Nc3ccc(Cl)cc3)nc21` showed a cell growth of 14.5 ± 3.2%.

Consider `CN1C(Cl)=NS(=O)(=O)c2ccccc21`, for which the cell growth amounted to 99.9 ± 12%.

Regarding `CN(C)CCNC(=O)c1cccc2[nH]c(-c3ccncc3)nc12`, the cell growth was found to be 96.5 ± 22%.

For the compound `O=S(=O)(O)SC/C=C/CSS(=O)(=O)O`, the cell growth was 143 ± 16%.

As for `Nc1ccn([C@@H]2O[C@H](CO)[C@@H](O)[C@@H]2O)c(=O)n1`, the cell growth was 76.6 ± 11%.

Consider `COc1ccc(C2=Nc3ccccc3SC(C)C2)cc1` (centres undefined), for which the cell growth came out at 91.1 ± 17%.

The compound `CC(=O)N=C1N(/C=C2\C(=O)Oc3ccccc3C2=O)C(=O)/C(=C/c2ccccc2Cl)N1C` returned a cell growth of 122 ± 43%.

In turn, `O=C1c2ccccc2-c2c1c1ccccc1c(=O)n2Cc1ccccc1` returned a cell growth of 86.2 ± 51%.

For the compound `CCCCCCCCCc1c(Cl)nc(Cl)nc1Cl`, the cell growth was 113 ± 24%.

Turning to `O=C(C[n+]1ccc2ccccc2c1)c1ccc2ccc3ccccc3c2c1`, the cell growth is 95.1 ± 31%.

As for `Cc1nc(-c2cccnc2)sc1C(=O)/C=C/c1ccc(Cl)cc1Cl`, the cell growth turned out to be 114 ± 34%.

Compound `O=C(/C=C/c1c(O)ccc2ccccc12)c1cccc(O)c1` yielded a cell growth of 94.3 ± 20%.

On to `Cc1c(Cl)cccc1NC(=O)c1cccc([N+](=O)[O-])c1O`, for which the cell growth amounted to 106 ± 20%.

`CN(C)c1ccc(/C=c2/sc3nc(=O)c(-c4ccccc4NC(=O)C(F)(F)F)nn3c2=O)cc1` yielded a cell growth of 83.4 ± 18%.

Consider `O=C(CC1(O)C(=O)Nc2c(Cl)cc(Cl)cc21)c1ccc([N+](=O)[O-])cc1` (centres undefined), for which the cell growth turned out to be 101 ± 29%.

`Clc1ccc(C(c2ccccc2Cl)C(Cl)Cl)cc1` (centres undefined): the cell growth is 128 ± 48%.

In turn, `CN1CCC23c4ccccc4NC1C21CCN(C)C3Nc2ccccc21` showed a cell growth of 118 ± 10%.

`CCCCS(=N)(=O)CCC(N)C(=O)O` (centres undefined): the cell growth stood at 86.6 ± 8.1%.

The compound `CC[C@]1(O)C[C@H]2CN(CCc3c([nH]c4ccccc34)[C@@](C(=O)OC)(c3cc4c(cc3OC)N(C=O)[C@H]3[C@@](O)(C(=O)OC)[C@H](OC(C)=O)[C@]5(CC)C=CCN6CC[C@]43[C@@H]65)C2)C1` had a cell growth of 27 ± 6%.

The compound `OC(CBr)C(O)C(O)C(O)CBr` (centres undefined) returned a cell growth of 11.6 ± 4%.

For the compound `c1ccc(-c2cccc(-c3ccccn3)n2)nc1`, the cell growth was 79.9 ± 17%.

`CC(C)CCCCCCCCCCCCC(=O)NCC(=O)N[C@@H]1[C@@H](O)[C@H](O)[C@@H](Nc2ncnc3nc[nH]c23)O[C@H]1[C@@H](O)CO` yielded a cell growth of 13.2 ± 4.3%.

`O=C1C=Cc2ncccc2C1=O`: the cell growth turned out to be 97.9 ± 16%.

`CC1(C)CC(Nc2ccc(Nc3ccccc3)cc2)CC(C)(C)N1` came in with a cell growth of 72.4 ± 10%.

`COc1cc(C(C)c2cc3c(cc2OCCO)OCO3)cc(OC)c1OC` (centres undefined) registered a cell growth of 24.7 ± 6.7%.

The compound `Cn1ncc2cc3c(Nc4ccc(Cl)cc4)cccc3nc21` showed a cell growth of 8 ± 4.9%.

On to `CCCCCCCC/C=C\CCCCCCCC(=O)O`, for which the cell growth worked out at 124 ± 36%.

Compound `CCn1c(O)c(C=Nc2ccccc2)s/c1=N/Nc1ncc(CC(=O)Nc2ccccc2C)s1` displayed a cell growth of 95.9 ± 16%.

Compound `CCOC(=O)C1=C(C)NC(=S)NC1c1ccccc1` (centres undefined) returned a cell growth of 103 ± 12%.

Take `CCC1=C(C[C@H]2NCCc3cc(OC)c(OC)cc32)C[C@H]2c3cc(OC)c(OC)cc3CCN2C1`: the cell growth is 21.1 ± 7.4%.

Turning to `CCN(CC)CCOC(=O)Cc1cccc2c(=O)cc(-c3ccccc3)oc12`, the cell growth was 91.6 ± 23%.

Take `CC(=O)OC[C@H]1O[C@@H](NC(=O)N(CCCl)N=O)[C@H](OC(C)=O)[C@@H](OC(C)=O)[C@@H]1OC(C)=O`: the cell growth worked out at 115 ± 15%.

`COc1ccc(NC(=O)C(=O)/C=C(\O)c2ccccc2)cc1` returned a cell growth of 107 ± 46%.

For `COc1ccc2c(NCCCCCCNc3c4ccccc4nc4cc(OC)ccc34)c3ccccc3nc2c1`, the cell growth turned out to be 13.9 ± 5.5%.

In turn, `Cn1c(=O)c2nc3sc4c(n3c2n(C)c1=O)C(=O)c1ccccc1C4=O` came in with a cell growth of 115 ± 20%.

Regarding `N#CC(C#N)=Cc1ccc(Oc2ccccc2)cc1`, the cell growth was determined as 86.2 ± 51%.
